The source made the active and inactive calls. The calls were made as follows: active = hit-call score of the fitted dose curve at least 0.9, where 1 is the maximum; inactive = score below 0.9.
What was measured:
Details in all cases: mRNA level, 48 h; actives raise or lower the signal
BCL2L11 (gene 10018) = assay: LTEA_HepaRG_BCL2L11: Life Technologies and Expression Analysis (LTEA) Assay for Bcl-2 (BCL2L11) gene using HepaRG (AID 2283473)
Procedure, shortened: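 Read-out is BCL2L11 transcript level by qRT-PCR, normalized to three housekeeping genes and fitted bidirectionally against 0.5% DMSO vehicle. HepaRG cells received chemicals for 48 h in serum-free induction medium, 100 uM down in half-log dilutions.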

[1] = read-out: Apolipoprotein A-V (APOA5) gene, APOA5 (gene 116519); assay: LTEA_HepaRG_APOA5: Life Technologies and Expression Analysis (LTEA) Assay for Apolipoprotein A-V (APOA5) gene using HepaRG (AID 2283474)
Procedure, shortened: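 Readout is APOA5 transcript level by qRT-PCR on Fluidigm dynamic arrays, normalized to three housekeeping genes. HepaRG cultures received chemicals for 48 h at up to 100 uM (half-log steps, 0.5% DMSO), with gain or loss scored relative to DMSO.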

[2] = read-out: Apoptosis regulator Bcl-2 (Homo sapiens) (UniProt P10415); assay: LTEA_HepaRG_BCL2: Life Technologies and Expression Analysis (LTEA) Assay for Bcl-2 gene using HepaRG (AID 2283475)
Procedure, shortened: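 Differentiated human HepaRG cells in serum-free induction medium exposed 48 h, in duplicate, to 8-point half-log series from 100 uM in 0.5% DMSO. BCL2 mRNA by qRT-PCR (TaqMan/Fluidigm), normalized to ACTB, GAPDH, POLR2A; bidirectional fit against DMSO.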

[3] = read-out: Bcl-2 (BID) gene, BID (gene 637); assay: LTEA_HepaRG_BID: Life Technologies and Expression Analysis (LTEA) Assay for Bcl-2 (BID) gene using HepaRG (AID 2283476)
Procedure, shortened: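 Gene expression by qRT-PCR in HepaRG cells after 48 h exposure, duplicate wells, eight half-log concentrations topping at 100 uM in 0.5% DMSO. Normalized to ACTB, GAPDH, POLR2A; bidirectional fitting relative to DMSO.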

Caspase-3 (Homo sapiens) = Caspase-3 (Homo sapiens) (UniProt P42574); assay: LTEA_HepaRG_CASP3: Life Technologies and Expression Analysis (LTEA) Assay for cysteine-aspartic acid protease (CASP3) using HepaRG (AID 2283477)
Sequence of Caspase-3 (Homo sapiens) (P42574 whole entry, looked up): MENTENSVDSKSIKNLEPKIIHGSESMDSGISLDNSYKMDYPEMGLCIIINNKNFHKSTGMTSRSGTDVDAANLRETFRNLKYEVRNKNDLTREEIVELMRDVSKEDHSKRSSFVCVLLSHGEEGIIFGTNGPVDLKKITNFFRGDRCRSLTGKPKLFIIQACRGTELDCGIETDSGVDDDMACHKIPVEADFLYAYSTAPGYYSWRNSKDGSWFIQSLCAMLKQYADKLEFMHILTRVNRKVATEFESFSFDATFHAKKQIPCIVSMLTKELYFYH
Procedure, shortened: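 Read-out is CASP3 mRNA level by TaqMan qRT-PCR in human HepaRG cells after 48 h chemical exposure. Eight half-log concentrations topping at 100 uM were tested in 0.5% DMSO; gain or loss was fitted relative to DMSO.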

[4] = read-out: Cytochrome P450 (CYP24A1), CYP24A1 (gene 1591); assay: LTEA_HepaRG_CYP24A1: Life Technologies and Expression Analysis (LTEA) Assay for Cytochrome P450 (CYP24A1) using HepaRG (AID 2283478)
Procedure, shortened: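 HepaRG, 48 h chemical exposure, 8-pt half-log CRC from 100 uM, 0.5% DMSO vehicle, duplicates. Endpoint: CYP24A1 mRNA by Fluidigm TaqMan qRT-PCR, normalized ACTB/GAPDH/POLR2A; gain/loss fit vs DMSO.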

[5] = read-out: Cytochrome P450 (CYP1A2), CYP1A2 (gene 1544); assay: LTEA_HepaRG_CYP1A2: Life Technologies and Expression Analysis (LTEA) Assay for Cytochrome P450 (CYP1A2) using HepaRG (AID 2283479)
Procedure, shortened: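 CYP1A2 transcript induction or loss, quantified by Fluidigm qRT-PCR against three housekeeping genes, was fitted bidirectionally against 0.5% DMSO controls. Human HepaRG cells received eight half-log concentrations from 100 uM over 48 h.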

[6] = read-out: Cytochrome P450 (CYP2B6), CYP2B6 (gene 1555); assay: LTEA_HepaRG_CYP2B6: Life Technologies and Expression Analysis (LTEA) Assay for Cytochrome P450 (CYP2B6) using HepaRG (AID 2283481)
Procedure, shortened: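 HepaRG cells plated 48 h, switched to serum-free induction medium, then dosed 48 h (8 points, half-log from 100 uM, 0.5% DMSO). RNA isolated; CYP2B6 expression measured by qRT-PCR; gain or loss fitted relative to DMSO.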

CYP2C8 (gene 1558) = assay: LTEA_HepaRG_CYP2C8: Life Technologies and Expression Analysis (LTEA) Assay for CYP2C8 using HepaRG (AID 2283483)
Procedure, shortened: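 CYP2C8 mRNA induction or loss, by qRT-PCR normalized to ACTB/GAPDH/POLR2A, is read in HepaRG cells after 48 h treatment. Concentrations run from 100 uM down in half-log dilutions, with 0.5% DMSO as vehicle and baseline.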

CYP2C9 (gene 1559) = assay: LTEA_HepaRG_CYP2C9: Life Technologies and Expression Analysis (LTEA) Assay for CYP2C9 using HepaRG (AID 2283484)
Procedure, shortened: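 Cells plated 48 h, switched to serum-free induction medium, then treated in duplicate for 48 h at eight concentrations (max 100 uM, 0.5% DMSO). RNA then analysed by qRT-PCR for CYP2C9; curves fitted in both directions relative to DMSO.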

CYP2E1 (gene 1571) = assay: LTEA_HepaRG_CYP2E1: Life Technologies and Expression Analysis (LTEA) Assay for CYP2E1 using HepaRG (AID 2283485)
Procedure, shortened: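 HepaRG cells, plated 48 h, then exposed 48 h in serum-free induction medium to eight half-log concentrations from 100 uM in 0.5% DMSO, duplicate. CYP2E1 mRNA by qRT-PCR, normalized to ACTB/GAPDH/POLR2A; bidirectional fit versus DMSO.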

CYP4A11 (gene 1579) = assay: LTEA_HepaRG_CYP4A11: Life Technologies and Expression Analysis (LTEA) Assay for CYP4A11 using HepaRG (AID 2283486)
Procedure, shortened: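 HepaRG, 48 h chem exposure, 8 conc (100 uM top, half-log), 0.5% DMSO vehicle; qRT-PCR readout, housekeeping-gene normalized; bidirectional curve fit vs DMSO baseline.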

[7] = read-out: Cytochrome P450 3A4 (Homo sapiens) (UniProt P08684); assay: LTEA_HepaRG_CYP3A4: Life Technologies and Expression Analysis (LTEA) Assay for CYP3A4 using HepaRG (AID 2283487)
Procedure, shortened: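 Differentiated HepaRG cells in serum-free induction medium exposed in duplicate for 48 h to 8 half-log concentrations up to 100 uM in 0.5% DMSO. CYP3A4 mRNA measured by qRT-PCR normalized to ACTB, GAPDH and POLR2A; bidirectional fit versus DMSO.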

[8] = read-out: DNA damage-inducible transcript 3 (DDIT3), DDIT3 (gene 1649); assay: LTEA_HepaRG_DDIT3: Life Technologies and Expression Analysis (LTEA) Assay for DNA damage-inducible transcript 3 (DDIT3) using HepaRG (AID 2283488)
Procedure, shortened: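 HepaRG cells, 48 h after plating, exposed 48 h in serum-free induction medium to 8 half-log concentrations up to 100 uM in 0.5% DMSO, in duplicate. DDIT3 mRNA measured by TaqMan qRT-PCR, normalized to ACTB, GAPDH and POLR2A. Fitted bidirectionally against DMSO.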

[9] = read-out: Pro-epidermal growth factor (Homo sapiens) (UniProt P01133); assay: LTEA_HepaRG_EGF: Life Technologies and Expression Analysis (LTEA) Assay for Epidermal growth factor (EGF) using HepaRG (AID 2283489)
Procedure, shortened: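 HepaRG, 48 h dosing, 100 uM top, half-log x8, 0.5% DMSO. Readout: TaqMan qRT-PCR (Fluidigm array), housekeeping-normalized. Gain or loss of signal fit vs DMSO.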

[10] = read-out: Cytochrome P450 3A7 (Homo sapiens) (UniProt P24462); assay: LTEA_HepaRG_CYP3A7: Life Technologies and Expression Analysis (LTEA) Assay for CYP3A7 using HepaRG (AID 2283492)
Procedure, shortened: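 Human HepaRG liver cells, 48 h post-plating, switched to serum-free induction medium and exposed in duplicate for 48 h. Dosing: 100 uM top, half-log dilutions, 8 points, 0.5% DMSO vehicle. Read-out: CYP3A7 mRNA, gain or loss fitted against DMSO baseline.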

[11] = read-out: cysteine-aspartic acid protease (CASP8), CASP8 (gene 841); assay: LTEA_HepaRG_CASP8: Life Technologies and Expression Analysis (LTEA) Assay for cysteine-aspartic acid protease (CASP8) using HepaRG (AID 2283480)
Procedure, shortened: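 HepaRG, 48 h exposure, duplicate wells; 8 conc, half-log from 100 uM, 0.5% DMSO. Serum-free induction medium. CASP8 mRNA by TaqMan qRT-PCR, norm. ACTB/GAPDH/POLR2A; gain/loss fitted vs DMSO.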

[12] = read-out: Early growth response protein 1 (EGR1) transcription factor, EGR1 (gene 1958); assay: LTEA_HepaRG_EGR1: Life Technologies and Expression Analysis (LTEA) Assay for Early growth response protein 1 (EGR1) transcription factor using HepaRG (AID 2283490)
Procedure, shortened: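 Read-out is EGR1 mRNA level by qRT-PCR, normalized to three housekeeping genes and analysed for gain or loss of signal against 0.5% DMSO. Source cells: human HepaRG, treated 48 h at up to 100 uM in half-log dilutions.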

[13] = read-out: Ezrin (EZR), EZR (gene 7430); assay: LTEA_HepaRG_EZR: Life Technologies and Expression Analysis (LTEA) Assay for Ezrin (EZR) using HepaRG (AID 2283491)
Procedure, shortened: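 Differentiated human HepaRG cells, 48 h after plating, were exposed in serum-free induction medium for 48 hours to eight half-log concentrations up to 100 uM in 0.5% DMSO. EZR mRNA was measured by TaqMan qRT-PCR, normalized to ACTB, GAPDH and POLR2A, and fitted bidirectionally against DMSO.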

Measured: AC50

Sequence of Apoptosis regulator Bcl-2 (Homo sapiens) (P10415 whole entry, looked up): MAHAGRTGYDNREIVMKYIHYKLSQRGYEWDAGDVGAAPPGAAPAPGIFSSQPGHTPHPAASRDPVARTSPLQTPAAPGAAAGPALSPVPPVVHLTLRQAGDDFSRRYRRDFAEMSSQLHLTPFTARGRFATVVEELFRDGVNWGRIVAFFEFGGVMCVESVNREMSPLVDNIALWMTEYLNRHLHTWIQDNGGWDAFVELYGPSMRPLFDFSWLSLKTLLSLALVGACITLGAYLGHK
Sequence of Cytochrome P450 3A4 (Homo sapiens) (P08684 whole entry, looked up): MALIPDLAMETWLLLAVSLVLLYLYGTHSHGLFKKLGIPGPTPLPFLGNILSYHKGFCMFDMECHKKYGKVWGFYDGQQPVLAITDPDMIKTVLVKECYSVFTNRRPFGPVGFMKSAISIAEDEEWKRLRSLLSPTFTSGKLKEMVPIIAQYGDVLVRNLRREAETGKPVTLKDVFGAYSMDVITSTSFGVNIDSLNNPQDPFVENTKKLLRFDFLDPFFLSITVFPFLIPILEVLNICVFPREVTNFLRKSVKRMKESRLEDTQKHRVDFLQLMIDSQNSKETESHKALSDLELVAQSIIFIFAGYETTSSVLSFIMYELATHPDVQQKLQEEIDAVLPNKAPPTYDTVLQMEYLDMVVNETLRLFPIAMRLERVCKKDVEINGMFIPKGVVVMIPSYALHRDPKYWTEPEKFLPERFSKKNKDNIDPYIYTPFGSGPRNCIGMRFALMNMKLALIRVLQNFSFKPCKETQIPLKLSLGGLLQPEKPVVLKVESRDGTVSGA
Sequence of Cytochrome P450 3A7 (Homo sapiens) (P24462 whole entry, looked up): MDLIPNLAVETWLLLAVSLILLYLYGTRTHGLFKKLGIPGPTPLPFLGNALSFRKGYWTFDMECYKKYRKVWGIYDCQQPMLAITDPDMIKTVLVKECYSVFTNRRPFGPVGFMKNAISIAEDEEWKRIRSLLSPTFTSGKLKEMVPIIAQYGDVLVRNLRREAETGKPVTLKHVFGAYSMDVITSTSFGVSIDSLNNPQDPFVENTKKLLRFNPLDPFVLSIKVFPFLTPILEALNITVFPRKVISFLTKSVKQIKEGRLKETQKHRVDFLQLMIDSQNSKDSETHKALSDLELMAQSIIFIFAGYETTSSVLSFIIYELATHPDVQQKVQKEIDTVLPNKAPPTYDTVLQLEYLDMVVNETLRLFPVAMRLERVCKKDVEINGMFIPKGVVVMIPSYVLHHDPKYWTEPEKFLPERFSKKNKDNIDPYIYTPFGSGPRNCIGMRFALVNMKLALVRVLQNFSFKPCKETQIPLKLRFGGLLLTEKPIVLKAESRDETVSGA

c1ccc2c(c1)-c1cccc3c1c-2cc1ccccc13
active: BCL2L11 (gene 10018) 12.5 µM | [1] 13.4 µM | [2] 6 µM | Caspase-3 (Homo sapiens) 13.5 µM | [5] 1.13 µM | CYP2C8 (gene 1558) 17.3 µM | CYP2C9 (gene 1559) 18.1 µM | CYP2E1 (gene 1571) 14.7 µM | CYP4A11 (gene 1579) 26.1 µM | [7] 7.02 µM | [8] 7.35 µM | [10] 13 µM
inactive: [3] | [4] | [6] | [9]

COc1cc(C(C)C)c2c(c1)S(=O)(=O)N(COc1cc(=O)n3cccc(OCCN4CCCCC4)c3n1)C2=O
active: [1] 22.6 µM | [2] 22.1 µM | [6] 22.5 µM | CYP2C8 (gene 1558) 19.9 µM | CYP2C9 (gene 1559) 23.6 µM | CYP2E1 (gene 1571) 17.2 µM | CYP4A11 (gene 1579) 20.8 µM | [7] 20.8 µM | [9] 8.03 µM | [12] 15.4 µM | [10] 23.6 µM
inactive: BCL2L11 (gene 10018) | [3] | Caspase-3 (Homo sapiens) | [4] | [11] | [8] | [13]

CCCCCCCCCCCCCCCCOS(=O)(=O)O
active: CYP2E1 (gene 1571) 38.5 µM
not listed: [5]
inactive: all other assays above
